This is a sample that favours compounds with a hit; in the whole collection about 8.7% have one here.
VACV Venus inh = vaccinia inhibition (Venus reporter); 0.46% of 330,000 active; Potency, µM (titrated, usually from 36.5 µM), actives largely listed as inhibitors; Vaccinia virus Venus reporter expression, fluorescence; calls by dose curve; tested in A549 cells; further: nearly all actives have a fitted effect of over 30% in size
Vaccinia mCherry = inhibitors of vaccinia virus infection (mCherry reporter signal); Vaccinia virus mCherry reporter infection, fluorescence; Potency, µM (highest dose often 36.5 µM), usual class: inhibitors; 0.63% of 310,000 active; AID 720579; calls by dose curve; tested in A549 cells; further: nearly all actives have a fitted effect of over 35% in size
Pf growth 96h = inhibits malaria parasite growth, 96 h; P. falciparum luciferase reporter growth, 96 h; Potency, µM (doses to about 28.7 µM), usual class: inhibitors; 6.9% of 320,000 active; AID 504834
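P. falciparum expressing integrated firefly luciferase grown in erythrocytes (2% hematocrit, 0.05% parasitemia final) with compounds for 96 hours at 37 C, 5% CO2. Growth inhibition read as loss of luminescence after adding luciferase detection reagent.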
AMA1-RON2 inh = AMA1-RON2 (P. falciparum) interaction inhibition; Potency, µM (highest dose often 58.2 µM), usual class: inhibitors; 0.2% of 360,000 active; AlphaScreen AMA1-biotinylated RON2 peptide binding; AID 720542; further: nearly all actives have a fitted effect of over 45% in size
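AMA1 (3D7) with his tag at 25 nM final met compounds first, then biotinylated RON2 peptide at 25 nM; detection used donor plus acceptor beads, 10 µg/mL apiece, read by AlphaScreen after 30 min at room temperature.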
Pf growth 48h = inhibits P. falciparum growth in the first generation, 48 h. P. falciparum luciferase growth in erythrocytes, 48 h. 5.9% of 310,000 active. Potency, µM (top dose mostly 28.7 µM), actives largely listed as inhibitors
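Cell-based growth assay: transgenic P. falciparum expressing firefly luciferase, cultured in red cells within RPMI 1640 containing 0.5% w/v Albumax, 24 mM bicarbonate and gentamycin. A drop in luciferase activity indicates inhibition.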
Numbers stand for hits; . = inactive; ? = inconclusive; / = no result given; [ ] = dose if it differs, or a comment. Unless noted, the call rests on the fitted dose curve; in most records, active means well fitted curve in the direction sought with a large enough effect; inconclusive means small, poorly fitted or top-dose-only effect, or another doubt; inactive means no such curve, though single readings can be large; an effect the other way counts as inactive or inconclusive.

SMILES | VACV Venus inh | Vaccinia mCherry | Pf growth 96h | AMA1-RON2 inh | Pf growth 48h
CCc1ccc(C(=O)C[N+]2(C)CCOCC2)cc1 | . | . | / | / | /
COc1ccc(Cn2c(-c3ccc(C)cc3)c[n+]3ccccc23)cc1 | . | . | 0.1µM | . | 0.37µM
C=CCOc1cccc(/C=N/NC(=O)CN(c2cc(Cl)ccc2OC)S(=O)(=O)c2ccc(C)c([N+](=O)[O-])c2)c1 | . | . | 1.2µM | ? | ?
CC(=O)OCC(=O)[C@@]12OC3(CCCC3)OC1CC1C3CCC4=CC(=O)C=C[C@@]4(C)[C@]3(F)C(O)C[C@]12C (stereo partly drawn) | / | / | 9.53µM | / | 15.1µM
CN(C)c1ccc(/C=C2\C(=O)/C(=C\c3ccc(N(C)C)cc3)c3ccccc32)cc1 | . | . | / | / | /
CSc1ccccc1-c1n[nH]c(=S)o1 | . | . | . | . | 13.1µM
Cc1nn(-c2ccccc2)c2c1C(c1ccc(Cl)cc1)N(c1ccccc1)C(=O)N2 (stereo not drawn) | / | / | 13µM | . | 13µM
CN(C)CC(C)(O)c1ccc2c(c1)CN(Cc1cccn1-c1ncccn1)CCO2 (stereo not drawn) | . | . | / | / | /
O=C(NCCc1cnccn1)C1CCC(=O)N(Cc2ccc(Cl)cc2)C1 (stereo not drawn) | . | . | . | . | .
Cc1ccc(Nc2nnc(-c3ccc(C)c(S(=O)(=O)N4CCOCC4)c3)c3ccccc23)cc1 | . | ? | / | / | /
COc1cccc(NC(=O)CN(C)CC(=O)Nc2ccc3c(c2)OCO3)c1 | . | . | / | . | /
Cc1cc(C)n(-c2nc(NCCCN(C)C)c3c4c(sc3n2)CCCC4)n1 | .[7.34 µM] | .[7.34 µM] | . | . | 12µM
N#Cc1cnc(Sc2ccccc2)nc1 | . | . | 0.0329µM | . | ?
Cc1nc2sc(C#N)c(N)c2c2c1CCCC2 | . | / | 11.7µM | . | .
Cc1cccc(C)c1-n1ncc(C(=O)NC2CCCC2)c1C1CCN(C(=O)OC(C)(C)C)CC1 | . | . | / | / | /
COCCn1c(SCC(=O)Nc2cc(C(C)(C)C)nn2-c2ccccc2)nc2ccccc2c1=O | . | . | . | . | .
CN(Cc1nc(-c2ccccc2)no1)C(=O)c1ccco1 | . | . | . | ? | .
COc1ccccc1C(c1nnnn1Cc1ccco1)N1CCN(c2cccc(C)c2C)CC1 (stereo not drawn) | / | / | ? | . | 3.3µM
O=C(OCC(=O)N1N=C(c2ccc(Cl)cc2)CC1c1ccco1)c1ccco1 (stereo not drawn) | . | . | . | . | .
CCOc1ccc(-c2cc3nc(C4CCN(C(=O)OC(C)(C)C)CC4)c(C(=O)Nc4ccc(C)cc4C)cn3n2)cc1 | . | . | / | / | /
COc1ccc(CNC(=O)c2ccc(NC(=O)N3CCSc4ccccc43)cc2)cc1 | . | . | / | / | /
CCc1ccc(-n2c(=O)c3sc4ccccc4c3n(CC(=O)N(CC)Cc3ccccc3)c2=O)cc1 | . | . | / | / | /
O=C(Cn1nnc(-c2ccccc2Cl)n1)Nc1cccc(S(=O)(=O)N2CCCC2)c1 | . | . | / | . | /
Cc1ccc(S(=O)(=O)N2CCCC2CNC(=O)c2ccc3c(c2)OCO3)cc1 (stereo not drawn) | . | ? | 15µM | . | ?
Cc1ccc2c(c1)C(=O)C(=O)N2Cc1ccc(OC(C)C)cc1 | ? | . | / | / | /
SMILES | VACV Venus inh | Vaccinia mCherry | Pf growth 96h | AMA1-RON2 inh | Pf growth 48h
CC1CCCN(C2=C(NS(=O)(=O)c3ccc(Cl)cc3)C(=O)c3ccccc3C2=O)C1 (stereo not drawn) | . | ? | 12µM | ? | ?
O=C(CNc1ccccc1F)Nc1cccc(S(=O)(=O)N2CCCCC2)c1 | . | . | ? | . | ?
Cc1noc(C)c1S(=O)(=O)N1CCCC(C(=O)NCCc2ccc(Cl)cc2)C1 (stereo not drawn) | . | . | / | . | 11.7µM
CNC(=O)c1ccc(-c2sc3nc(N4CCOCC4)c4c(c3c2N)CC(C)(C)OC4)o1 | . | . | ? | . | ?
COc1ccc(/C=C/c2cnc3ccccc3n2)cc1OC | . | . | / | / | /
O=C(Nc1ccc(F)cc1)c1cccnc1NCCc1ccccc1 | . | . | 3.7µM | . | ?
O=C(NC(=S)NCC1CCCO1)c1ccc([N+](=O)[O-])cc1 (stereo not drawn) | . | . | 0.59µM | .[11.6 µM] | .
CCOC(=O)c1ccc(NC(=O)CCn2c(=O)c3cccn3c3ccccc32)cc1 | . | . | / | / | /
CCn1cc(/C=C(\NC(=O)c2ccccc2OC)C(=O)NCCCN2CCOCC2)c2ccccc21 | / | / | 9.28µM | . | ?
CCn1cc(C(=O)NCCc2ccc(Cl)cc2)c(=O)c2cc(S(=O)(=O)N3CCc4ccccc4C3)ccc21 | . | ? | / | / | /
CCn1cc(C(=O)N2CCN(c3cccc(Cl)c3)CC2)c(=O)c2cc(S(=O)(=O)N3CCOCC3)ccc21 | . | . | / | / | /
CCOC(=O)C(C(C)=O)c1c(Br)c(O)c(O)c2c(C(=O)c3ccc(C)cc3)coc12 (stereo not drawn) | 13µM | 13µM | / | . | /
CCOC(=O)c1cc(NC(=O)C2C3C=CC(O3)C2C(=O)O)cc(C(=O)OCC)c1 (stereo not drawn) | . | . | 12µM | . | ?
CCN(CC)S(=O)(=O)c1cc(-c2nnc(-c3ccc(Br)cc3)o2)ccc1Cl | . | / | 3.3µM | . | .
CCc1cnc2c(c1SCC(=O)Nc1ccc(C)cc1C)c(=O)n(C)c(=O)n2C | . | . | / | / | /
CC(=O)Nc1ccc(OCC(O)Cn2nc(C)c(C)c2C)cc1 (stereo not drawn) | . | . | 10µM | . | .
COC(=O)C1=C(C)N(c2ccc(OC)cc2)C(C)=C(C(=O)OC)C1c1ccccc1 | / | / | ? | . | 1.3µM
CC(C)CCN1C(=O)c2ccccc2CC1(C)C(=O)NC1CCCCC1 (stereo not drawn) | . | . | / | / | /
COc1cc(C2c3[nH]c4ccccc4c3C[C@H]3C(=O)N(C4CC4)CC(=O)N23)ccc1OC(C)C (stereo partly drawn) | . | . | 9.3µM | . | 9.3µM
COc1ccc(C2C(=O)N(C3CCCCC3)CC(=O)N2CCC2=CCCCC2)cc1 (stereo not drawn) | . | . | / | / | /
O=C(CCCN1CCC(O)(c2ccc(Br)cc2)CC1)c1ccc(F)cc1 | . | . | 4.05µM | . | 8.28µM
Cc1cccc(OCC(=O)Nc2cccc(C(=O)OCc3cc(=O)n4c(C)csc4n3)c2)c1 | . | . | / | / | /
CC1CN(CCC(=O)NC(c2cccnc2)C(F)(F)F)Cc2cc(Cl)ccc2O1 (stereo not drawn) | . | . | / | / | /
CCOC(=O)c1c(C)c(C(=O)NCc2ccc(Cl)cc2)c(C)n1C | . | . | / | / | /
CSCCC(NC(=O)c1ccccc1)C(=O)N1CCN(C(=O)c2ccccc2)CC1 (stereo not drawn) | / | / | / | . | /
SMILES | VACV Venus inh | Vaccinia mCherry | Pf growth 96h | AMA1-RON2 inh | Pf growth 48h
Cc1ccc(NC2=C(Cl)C(=O)OC2NC(=O)c2ccccc2)cc1 (stereo not drawn) | / | / | 1µM | . | ?
CCCN(CCC)CCCNc1ccc(C(=O)Nc2cccc(OC)c2)cc1[N+](=O)[O-] | . | ? | . | . | 1.47µM
N#CN=c1snc(-c2ccccc2)n1-c1ccc(Br)cc1 | ? | 3.2µM | / | / | /
Cc1cnc(SCc2ccccn2)nc1C1CCCN(C(=O)c2noc3c2CCCC3)C1 (stereo not drawn) | ? | . | / | / | /
O=[N+]([O-])c1ccc(N2CCCCC2)nc1N1CCCCC1 | . | . | 3.29µM | ? | 2.08µM
CCn1ccc2cc(S(=O)(=O)N3CCC(C(=O)NCc4cccc(Cl)c4)CC3)ccc21 | . | . | / | / | /
COc1cc2nc(SCC(N)=O)n(CCC3=CCCCC3)c(=O)c2cc1OC | . | . | 13.1µM | . | .

Bioassay records: PubChem BioAssay, National Center for Advancing Translational Sciences (NCATS)
